Assay results from the supplement of paper PMC6555819.

These sequences were tested on VDR:RXRa (NR concentration 270 nM, RXRa partner concentration 90 nM) (assay: PBM binding z-score (relative to random genomic background probes); higher = stronger binding; sequences stand for … in GC…GCGATTGACAGCGTAGAATGAAGG).
Method: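 Protein-binding microarray (Agilent 4x180K custom design, double-stranded 60-nt probes: 5' GC cap, 34-nt variable region, 24-nt constant primer region; full probe sequence given). Purified or IVT nuclear receptor:RXRα heterodimers (3:1 NR:RXRα, mostly 270:90 nM) or homodimers were incubated for 1 h in PBS with 2% milk and no ligand, then detected with Alexa488 antibodies. Fluorescence from o1-orientation probes (~5 replicates averaged) was converted to z-scores against 500 random hg19 background probes. Variable regions are seed direct-repeat (DR0–DR5) sites, all their single-nucleotide variants and half-site ablations.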

Sequence | PBM binding z-score
ACTAGCAGGCCAGGGGTCACTCAAGATTAGTCCG | 4.42
CTCAAAAGGTCGGTTGAGGTGAGTATACGGATAA | 2.54
CGAACGAGGTCAAGGACAGTGAATCTCCGCACGC | 5.09
ATCGAAAGGTCGTGCGGTGAGTATACAGAAAGGC | 3.46
ATACCAAGATGATCGTGAGGTCGTTGATACTAAC | 1.78
TCTGCTAGGTCAACGATGGTCAGCTGATCTGCTA | 1.73
ACTTACGGGTCAACGAGGTGATAGCACGCGTATA | 6.61
TGAATGAGGTTATAAGACCAGGGAACGTTGCAAA | 0.916
AGAACGAGGGCACGCTGAGTTGATAACAGAGTAG | 2.06
CCTAGTTGGTAAAGGTCACACACGCTATAGGTAC | 4.9
TCTTGTAGATCAATAGAGGTTACGAAAGTGCGCT | 2.15
TCTAGCAGGCCAGAGGGTCAATCAAGAGGTACGG | 1.6
TCTTGTACATCAATAGAGGTTAAGAAAGTGCGCT | 2.07
ATAATGAGGTTATTAAGATCAGGGAATTGCGGTC | 2.88
TCTTGTAGATCAACAGGAGTTTAAGAAAGATCGA | 0.517
ACTAGTTGGTCAGCTGAGGTCACGCACAATTCGG | 5.09
GCGACTGGCGCATCAGCAGGTTACCATAACTTAA | -0.625
ATCTCTAGGAAAAGTTCAGTGAAAGATCGATAGA | 1.2
CCTACTGGGCCATTCTGAGGTCATTGATCATATG | 3.7
TCTTATAGGTAAATGCTAGGTGAAAGTCCGATCT | 0.709

Sequence | PBM binding z-score
CGTCCAAGGTCAGCAGATCAGTGAAAGCGACGTG | 2.37
GATACAGGGTCAAGGCCAAAGTACGCGTATTGAT | 4.44
AGTCAAAGTTCATCTAGGTAACGTCAGATATGCT | 5.17
GCATATAGGTAATAAAAGGTGAAAGTCCGATTGT | 0.675
GGAACGAGGGAAAGTTGATAGCAGAGTTTGATGG | -0.524
AGAATTAGGTTAAGATCAGGGAAACAGAATACAT | 0.418
TCATATAGGTAAAAGGTGAAACTCGGTGTGGTAA | 2.04
GGAACGCGGGCAAGTTGATAGCAGAGTTTGATGG | -0.834
GCTCTGAGGACAAGGTCAGAGCTTTGTCCGTAGA | 1.68
GCTGCTAGGTCAGGTTCGTCAGCTAACGGGTACG | 1.44
CTTCCAAGGTCATAGGAGGTCAGTGAAGACAGAT | 6.66
TAGCCTAAGTCAGATCGGGCCAGTATACGCTATA | -0.662
ACTATTAGTTGTCTTAGGGCAACCGATACGACGC | -0.0128
TCTTGTAGATCAAAGGTTAAGAATGCCGAAGCCT | 1.7
ACTTACGGGTCAACGAGGATATAGCACGCGTATA | 6.51
TGTTGTAGATCAAAGGTTAAGAAAGCCGAAGCCT | 1.44
AGAACGAGGGCACGCTGAGGTGATAGCAGAGTAG | 1.78
TCTTGTAGAACAATAGAGGTTAAGAAAGTGCGCT | 1.65
CGTCCAAGGTCAATGCTAGGTCAGGGAAAGCATT | 4.75
CCTCGTTGGTCAGGAGGTCACACACCGGATATGA | 3.77
